Reference: PubChem BioAssay (EPA / NIEHS)
Results filed as inconclusive are left out. Some compounds were tested as several samples or in several runs, with calls that do not always agree. Activity calls are given as the source filed them. Rule for the calls, unless noted: active = hit-call score of the fitted dose curve at least 0.9, where 1 is the maximum; inactive = score below 0.9.

Experiments:
[1] = CCTE_Simmons_MITO_basal_resp_rate: CCTE's HepG2 Seahorse XF Respirometric Screening Assay at Basal Respiratory State, Simmons Lab (AID 2284001); settings: actives raise or lower the signal
In short: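 Readout is oxygen consumption rate after test compound injection, measured by Seahorse XF in HepG2 cells. Seven concentrations from 125 nM up to 100 uM final are tested, and activity in either direction is fitted against DMSO.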

[2] = CCTE_Simmons_MITO_max_resp_rate: CCTE's HepG2 Seahorse XF Respirometric Screening Assay at Maximal Respiratory State [uncoupled], Simmons Lab (AID 2284002); settings: actives raise or lower the signal
In short: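 Uncoupled (FCCP) respiration of HepG2 cells served as the endpoint, with measurements at 6-minute intervals across a 72-minute run and compounds dosed at 7 concentrations up to 100 uM final.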

[3] = CCTE_Simmons_MITO_inhib_resp_rate: CCTE's HepG2 Seahorse XF Respirometric Screening Assay at Inhibited Respiratory State [full ETC block], Simmons Lab (AID 2284006); settings: actives raise or lower the signal
In short: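 Test chemicals at seven final concentrations (125 nM–100 uM) in three biological replicates, with DMSO as vehicle. HepG2 oxygen consumption was then tracked on a Seahorse XF96 for 72 min through FCCP and rotenone/antimycin A phases, with the inhibited-phase rate as the endpoint.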

[4] = CCTE_Simmons_MITO_viability: CellTiter-Glo Viability Assessment for CCTE's HepG2 Seahorse XF Respirometric Screening Assay [post-hoc], Simmons Lab (AID 2284007; active = hit-call score of the fitted dose curve at least 0.9, where 1 is the maximum;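 for AC50: cells exposed to chemical for 90 min before the ATP read; actives lower ATP signal relative to DMSO baseline meaning reduced viability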)
In short: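 Post-hoc viability check on the HepG2 respirometry plates: luciferase-based ATP signal measured once, after 90 min compound exposure spanning 125 nM–100 uM final. Activity was referenced to DMSO as baseline.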

[5] = CCTE_Shafer_MEA_acute_spike_number: CCTE's Neural Acute Assay for Total Number of Spikes, Shafer Lab (AID 2284008);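 for AC50: curve fitted for decrease in spike count so AC50 reflects inhibitors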
In short: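 Using an adaptive detector set to 8x rms noise, spikes were counted in 40-min windows before and after compound addition (0.03-40 uM) to rat cortical networks at 37 C; the well-level change from baseline was analysed relative to DMSO.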

[6] = CCTE_Harrill_HTTr_Viability_MCF7: CCTE's 6-hour Cell Viability Assessment for the High-Throughput Transcriptomics (HTTr) Platform, in MCF-7 cells cultured in DMEM + 10% fetal bovine serum, Harrill Lab (AID 2284010)
In short: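 Eight-point concentration series, six-hour exposure. Propidium iodide exclusion imaged to assess membrane integrity as a cytotoxicity readout; bidirectional fitting was done with DMSO as negative control and activity baseline.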

[7] = CCTE_Harrill_HTTr_CellCount_MCF7: CCTE's Cell Proliferation Assessment for the High-Throughput Transcriptomics (HTTr) Platform, Harrill Lab (AID 2284012; active = hit-call score of the fitted dose curve at least 0.9, where 1 is the maximum;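 note: count of Hoechst-stained nuclei per well by high-content imaging in MCF-7 cells; cells exposed to compound for six hours; intended direction is loss of nuclei count meaning fewer cells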)
In short: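 For this full-screen endpoint, MCF-7 cultures received eight compound dilutions for six hours. Well nuclei counts from Hoechst imaging were analyzed relative to DMSO.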

[8] = CCTE_Shafer_MEA_acute_burst_number: CCTE's Neural Acute Assay for Single-Electrode Bursts, Shafer Lab (AID 2284013)
In short: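 Burst totals were derived with adaptive spike detection (8x rms threshold) on filtered signals from rat cortical cultures; change relative to pre-treatment baseline after 40-min compound exposure (0.03-40 uM) was fitted in the negative direction against DMSO.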

[9] = CCTE_Shafer_MEA_acute_burst_duration_mean: CCTE's Neural Acute Assay for Mean Burst Duration, Shafer Lab (AID 2284014);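 note: hits are decreases in mean burst duration relative to DMSO controls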
In short: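 Acute exposure of mature rat cortical networks (DIV 13 or 15) grown on microelectrode arrays to 0.03-40 uM compound. Mean burst duration compared with the 40-min pre-dose baseline over a 40-min post-dose recording at 37 C.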

[10] = CCTE_Shafer_MEA_acute_per_burst_spike_number_mean: CCTE's Neural Acute Assay for Average Number of Spikes Per Burst, Shafer Lab (AID 2284015);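 note: hits are decreases in mean spikes per burst versus baseline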
In short: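 Read-out: percent change in mean spikes per burst, each well's post-exposure 40-min recording versus its own 40-min baseline. Rat cortical cultures, DIV 13 or 15, compounds 0.03-40 uM; DMSO is negative control, loss-of-signal fitting.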

[11] = CCTE_Shafer_MEA_acute_interburst_interval_mean: CCTE's Neural Acute Assay for Mean Interburst Interval, Shafer Lab (AID 2284016);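 note: percent change of mean interburst interval versus each well's own pre-dose baseline; curves fitted for decrease in interburst interval relative to DMSO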
In short: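 Rat cortical cultures, DIV 13/15; 20 min equilibration, 40 min baseline, compound 0.03-40 uM, 40 min re-recording, 37 C. Spikes detected at 8x rms noise (300-5000 Hz band-pass). Endpoint: % change in interburst interval, fitted in loss direction vs DMSO.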

[12] = CCTE_Shafer_MEA_acute_burst_percentage_mean: CCTE's Neural Acute Assay for Percentage of Spikes in a Burst, Shafer Lab (AID 2284017);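 for AC50: curve fitted for loss of signal so potency reflects decreased burst percentage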
In short: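 Rat cortical cultures, DIV 13/15, 37 C. Spikes detected at 8x rms noise (300-5000 Hz band-pass). Burst spikes/total spikes averaged across electrodes per well; % change post- vs pre-treatment (40 min each), loss-of-signal fit vs DMSO.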

[13] = CCTE_Shafer_MEA_acute_per_network_burst_spike_number_mean: CCTE's Neural Acute Assay for Average Number of Spikes in a Network Burst, Shafer Lab (AID 2284019);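 for AC50: curve fitted for loss of signal so actives reduce spikes per network burst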
In short: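 Acute exposure of rat primary cortical networks (DIV 13/15) on MEAs; adaptive spike detection at 8x rms noise, 37 C. Percent change in spikes per network burst after 40 min with compound (0.03-40 uM), negative direction vs DMSO.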

[14] = CCTE_Shafer_MEA_acute_per_network_burst_spike_number_std: CCTE's Neural Acute Assay for Standard Deviation of Number of Spikes in a Network Burst, Shafer Lab (AID 2284020);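 note: fitted for decrease in spike-number SD versus DMSO so actives lower it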
In short: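 Acute MEA exposure, rat cortical neurons, 0.03-40 uM. Per-well % change versus own baseline; DMSO as negative control.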

[15] = CCTE_Shafer_MEA_acute_per_network_burst_electrodes_number_mean: CCTE's Neural Acute Assay for Mean Number of Electrodes in a Network Burst, Shafer Lab (AID 2284021);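 note: curves fitted for decreases only so hits reduce electrodes per burst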
In short: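 Percent change from baseline in average electrode count per network burst, rat cortical cultures on 48-well MEAs; 40-min recordings each side of exposure, DIV 13 or 15; threshold 8x rms noise; DMSO as negative control.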

[16] = CCTE_Shafer_MEA_acute_network_burst_percentage: CCTE's Neural Acute Assay for Percentage of Network Bursts, Shafer Lab (AID 2284022);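 note: curves fitted for loss so actives lower network burst percentage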
In short: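 On DIV 13 or 15, at least three wells of rat cortical neurons per compound are dosed at 0.03-40 uM. Spontaneous firing is detected at 8x rms noise for 40 min before and after dosing at 37 C. The percent change in network-burst spike share is reported.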

[17] = CCTE_Shafer_MEA_acute_cross_correlation_area: CCTE's Neural Acute Assay for Area of Cross Correlation, Shafer Lab (AID 2284024);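 note: area under pooled inter-electrode spike cross-correlation near zero lag as percent change from own baseline; curves fitted for loss of cross-correlation area so actives lower synchrony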
In short: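 Extracellular recordings from cultured rat cortical neurons measure network synchrony as cross-correlation area; each well's post-compound value (0.03-40 uM, 40 min) is compared with its own 40 min baseline to give percent change.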

[18] = CCTE_Shafer_MEA_acute_cross_correlation_HWHM: CCTE's Neural Acute Assay for Cross Correlation at Half Width at Half Maximum, Shafer Lab (AID 2284026);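 note: percent change per well from pre-dose baseline in spike cross-correlogram half width; hits are a decrease in cross-correlogram half width relative to DMSO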
In short: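 Percent change in cross-correlogram half width at half maximum, narrower meaning more synchrony, was derived per well from paired 40-min recordings before and during exposure to 0.03-40 uM compound in rat cortical cultures at 37 C.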

[19] = CCTE_Shafer_MEA_acute_synchrony_index: CCTE's Neural Acute Assay for Synchrony, Shafer Lab (AID 2284027);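 note: network synchrony index of spontaneous spiking in primary rat cortical neurons on MEAs; fitted for loss of signal so actives lower synchrony relative to DMSO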
In short: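 Acute exposure of rat primary cortical neurons (DIV 13 or 15) at 0.03-40 uM. Synchrony index, 40 min before vs after, as % change relative to DMSO control.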

[20] = CCTE_Harrill_HTTr_Apoptosis_MCF7: CCTE's 6-hour Apoptosis Assessment for the High-Throughput Transcriptomics (HTTr) Platform, in MCF-7 cells cultured in DMEM + 10% fetal bovine serum, Harrill Lab (AID 2284011)
In short: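 Apoptosis in MCF-7 cells grown in DMEM with 10% fetal bovine serum was scored after a six hour exposure by high content imaging of caspase-3/7 activation (CellEvent Caspase 3/7 Green), with DMSO serving as negative control and baseline.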

Measured: AC50

CCCN(CCOc1c(Cl)cc(Cl)cc1Cl)C(=O)n1ccnc1
inactive: [3] | [6] | [7] | [11] | [15] | [16] | [17] | [18] | [19]
active: [1] 11.2 µM | [2] 18 µM | [4] 13.6 µM | [5] 1.26 µM | [8] 1.56 µM | [9] 29.5 µM | [10] 33.1 µM | [12] 34.6 µM | [13] 33.6 µM | [14] 32.6 µM

CC1(c2ccc(Oc3ccccc3)cc2)OC(=O)N(Nc2ccccc2)C1=O (configuration not stated)
active: [1] 4.7 µM | [2] 3.04 µM
inactive: [3] | [4] | [6]

CCC(C)(NC(=O)c1cc(Cl)c(C)c(Cl)c1)C(=O)CCl (configuration not stated)
inactive: [1] | [2] | [3] | [6] | [7]

CNC(=O)CSP(=S)(OC)OC
inactive: [5] | [6] | [7] | [8] | [9] | [10] | [11] | [12] | [13] | [14] | [15] | [16] | [17] | [18] | [19]

CCC(C)(C)C(=O)OC1=C(c2ccc(Cl)cc2Cl)C(=O)OC12CCCCC2
inactive: [5] | [6] | [20] | [7] | [8] | [9] | [10] | [11] | [12] | [13] | [14] | [15] | [16] | [17] | [18] | [19]
active: [9] 25.9 µM | [10] 20 µM | [12] 3.59 µM | [13] 20 µM | [17] 20 µM | [18] 0.106 µM | [19] 5.2 µM

Oc1cc(Cl)ccc1Oc1ccc(Cl)cc1Cl
inactive: [1] | [3] | [4] | [6] | [7] | [9] | [10] | [13] | [14] | [15] | [17]
active: [1] 21 µM | [2] 19.3 µM | [5] 1.89 µM | [8] 1.29 µM | [11] 1.2 µM | [12] 12.7 µM | [16] 5 µM | [18] 20 µM | [19] 5 µM
